PubChem BioAssay (Tox21)
Inconclusive results are not listed. Entries that show only a call come without a potency. Active and inactive are the calls of the source. Unless noted, calls come from the whole dose curve; as a rule, active = well fitted curve in the direction sought with a large enough effect in the repeat runs; inconclusive = weak or mixed curves; inactive = no such curve, though single readings can be large; an effect the other way counts as inactive or inconclusive.

Legend:
[1] = qHTS assay to identify small molecule agonists of the vitamin D receptor (VDR) signaling pathway - cell viability counter screen (AID 743224); note: series mostly up to about 63 µM; nearly all actives have a fitted effect of over 50% in size
Summary of the method: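 Compounds were pin-transferred onto VDR-bla cells plated 4 h earlier; following 16 h incubation at 37C, cell viability was quantified by CellTiter-Glo luminescence after 30 min at room temperature.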

[2] = qHTS assay to identify small molecule antagonists of the vitamin D receptor (VDR) signaling pathway - cell viability counter screen (AID 743225); note: nearly all actives have a fitted effect of over 50% in size
Summary of the method: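 Luminescent cell viability (CellTiter-Glo) in VDR-bla HEK 293T cells after 16 h compound exposure at 37C in the presence of 3 nM final 1-alpha,25-dihydroxy vitamin D3.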

[3] = qHTS assay to identify small molecule agonists of the NFkB signaling pathway - cell viability counter screen (AID 1159515; calls by dose curve; note: series mostly up to about 61 µM; nearly all actives have a fitted effect of over 55% in size)
Summary of the method: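 Parallel cytotoxicity counter screen in ME-180 cells carrying an NFkB-response-element beta-lactamase reporter, 2,000 cells/well. Compound exposure lasted 5 hr at 37 C, 5% CO2. Cell viability was quantified by CellTiter-Glo luminescence.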

[4] = qHTS assay to identify small molecule agonists of the endoplasmic reticulum stress response signaling pathway (AID 1159516; active = well fitted activation curve with a large enough effect in the signal ratio in the repeat runs, not every such curve was filed as active; the % refers to the signal ratio)
Summary of the method: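 Using a HeLa line with an ESRE-driven beta-lactamase gene, agonist activity was measured by FRET substrate fluorescence (460 and 530 nm emission) after cells were treated with compounds for 5 hr at 37 C and 5% CO2.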

[5] = qHTS assay to identify small molecule agonists of the endoplasmic reticulum stress response signaling pathway - cell viability counter screen (AID 1159517; calls by dose curve;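 note: HeLa cells carrying an ER stress response element beta-lactamase reporter; series mostly up to about 61 µM; nearly all actives have a fitted effect of over 50% in size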)
Summary of the method: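 After overnight attachment, ESRE-bla HeLa cells were treated with Tox21 library compounds for 5 hr. CellTiter-Glo luminescence, read 30 min post-addition at room temperature, reported viability.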

[6] = qHTS assay to identify small molecule antagonists of the retinoid-related orphan receptor gamma (ROR-gamma) signaling pathway - cell viability counter screen (AID 1159520); note: nearly all actives have a fitted effect of over 50% in size
Summary of the method: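 Cytotoxicity was read from cellular ATP (CellTiter-Glo luminescence) after 16 hr at 37 C with 1 uM doxycycline induction. The inducer was added 2 hr after compound transfer to Tet-on ROR gamma CHO cells.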

[7] = qHTS assay to identify small molecule agonists of the AP-1 signaling pathway - cell viability counter screen (AID 1159525; calls by dose curve; note: nearly all actives have a fitted effect of over 55% in size; note: potency is the fitted concentration of half-maximal effect)
Summary of the method: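 Intracellular ATP by Cell Titer Glo luminescence (30 min, RT) in the same ME-180 AP-1-bla wells after the 5 h compound exposure at 37 °C. Normalised to tetra n-octyl ammonium bromide and DMSO controls.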

[8] = molecular target: Retinoic acid receptor RXR-alpha (Homo sapiens) (UniProt P19793); assay: qHTS assay to identify small molecule agonists of the RXR signaling pathway (AID 1159527; calls by dose curve; note: nearly all actives have a fitted effect of over 35% in size; note: potency is the fitted concentration of half-maximal effect)
Chain of Retinoic acid receptor RXR-alpha (Homo sapiens) (P19793 whole entry, looked up): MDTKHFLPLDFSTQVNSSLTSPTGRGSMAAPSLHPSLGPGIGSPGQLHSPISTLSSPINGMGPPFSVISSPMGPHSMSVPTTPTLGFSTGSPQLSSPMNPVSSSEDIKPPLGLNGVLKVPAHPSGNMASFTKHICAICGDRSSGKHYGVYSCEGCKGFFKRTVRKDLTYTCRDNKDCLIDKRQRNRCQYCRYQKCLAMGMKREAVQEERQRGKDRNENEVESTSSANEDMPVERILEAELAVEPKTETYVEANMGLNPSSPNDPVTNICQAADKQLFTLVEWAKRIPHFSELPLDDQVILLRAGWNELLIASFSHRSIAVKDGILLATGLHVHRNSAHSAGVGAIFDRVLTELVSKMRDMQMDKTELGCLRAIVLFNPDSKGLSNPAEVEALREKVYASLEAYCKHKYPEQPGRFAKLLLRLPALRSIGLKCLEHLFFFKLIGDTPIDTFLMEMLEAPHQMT
Summary of the method: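 Beta-lactamase reporter assay, agonist format. Engineered HEK 293T line, charcoal-stripped FBS at 2%, overnight (16 hr) exposure, fluorescence at 460 and 530 nm after 405 nm excitation.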

[9] = qHTS assay to identify small molecule agonists of the RXR signaling pathway - cell viability counter screen (AID 1159529); note: nearly all actives have a fitted effect of over 50% in size; note: potency is the fitted concentration of half-maximal effect
Summary of the method: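 Same-well viability check after the LiveBLAzer FRET read: CellTiter-Glo added, luminescence measured after 30 min at room temperature. Reporter HEK 293T cells had been treated with compounds for 16 hr following a 5 hr preincubation.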

[10] = qHTS assay to identify small molecule antagonists of the retinoid acid receptor (RAR) signaling pathway - cell viability counter screen (AID 1159551); note: nearly all actives have a fitted effect of over 35% in size
Summary of the method: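 ATP-based viability, C3RL4 cells, 6 h at 37 C with 1 uM final retinol co-added after compound; luminescence read 30 min post CellTiter-Glo, RT.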

[11] = qHTS assay to identify small molecule antagonists of the retinoic acid receptor (RAR) signaling pathway (AID 1159552; note: nearly all actives have a fitted effect of over 50% in size; note: potency is the fitted concentration of half-maximal effect)
Summary of the method: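 Readout: luciferase luminescence, 30 min post-reagent at RT. Setup: C3RL4 RARE reporter cells, compounds plus retinol 1 uM final, 6 hr incubation at 37 C and 5% CO2.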

[12] = qHTS assay to identify small molecule agonists of the retinoic acid receptor (RAR) signaling pathway (AID 1159553)
Summary of the method: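 Quantitative high-throughput format: the Tox21 10K library was tested on C3RL4 RARE-luciferase cells for 6 hr at 37 C and 5% CO2, with luminescence measured after a 30 min room-temperature reagent step.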

[13] = qHTS assay to identify small molecule antagonists of the estrogen related receptor (ERR) signaling pathway - cell viability counter screen (AID 1224818);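 note: series mostly up to about 46 µM; viability measured after 17.5 h of compound exposure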
Summary of the method: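 Quantitative high-throughput viability counter screen in ERR cells. Compounds (DMSO) incubated 17.5 h at 37 C; read-out was CellTiter-Fluor fluorescence.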

[14] = qHTS assay to identify small molecule antagonists of the estrogen related receptor signaling pathway with the pleiotropic PPARgamma coactivator (PGC) cell viability counter screen (AID 1224822; note: series mostly up to about 46 µM)
Summary of the method: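 Cytotoxicity in the PGC/ERR cell line is assessed with CellTiter-Fluor, read as fluorescence intensity 30 min after reagent addition, following 17.5 h compound treatment at 37 C.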

[15] = qHTS assay to identify small molecule agonists of the AP-1 signaling pathway (AID 1159526; calls by dose curve)
[16] = qHTS assay to identify small molecule antagonists of the estrogen related receptor (ERR) signaling pathway (AID 1224819)
Summary of the method: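 ERR reporter cell line (NTP) plated at 2,000 cells/well, settled 6 h at 37C/5% CO2, then exposed to LOPAC compounds for 18 h at 37C. One-Glo luciferase luminescence read after 30 min at room temperature.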

[17] = qHTS assay to identify small molecule agonists of the estrogen related receptor (ERR) signaling pathway (AID 1224820)
Summary of the method: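 Luminescence readout (One-Glo, 30 min RT) from NTP-supplied ERR cell line exposed to compounds for 18 h at 37 C. Cells seeded 2,000 per well and pre-incubated 6 h before pin-tool compound transfer.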

[18] = qHTS assay to identify small molecule agonists of the estrogen related receptor signaling pathway with the pleiotropic PPARgamma coactivator (PGC) (AID 1224823)
Summary of the method: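 Luminescence readout (One-Glo, 30 min RT) from PGC/ERR cell line treated 18 h at 37 C with pin-tool-delivered DMSO compound solutions; cells plated 6 h before dosing. Quantitative HTS format.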

[19] = molecular target: Nuclear receptor ROR-gamma (Homo sapiens) (UniProt P51449); assay: qHTS assay to identify small molecule antagonists of the retinoid-related orphan receptor gamma (ROR-gamma) signaling pathway (AID 1159521)
Summary of the method: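 CHO cells expressing RORγ under a TET-on promoter, luciferase under RORE control. Dox 1 uM final, 16 h; compounds added 2 h prior. Luminescence decrease measured.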

Row | SMILES | Potency [1] | Potency [2] | Potency [3] | Potency [4] | Potency [5] | Potency [6] | Potency [7] | Potency [8] | Potency [9] | Potency [10] | Potency [11] | Potency [12] | outcome [13] | outcome [14] | Potency [15] | Potency [16] | outcome [17] | outcome [18] | Potency [19]
1 | CCCCc1ncc(/C=C(\Cc2cccs2)C(=O)O)n1Cc1ccc(C(=O)O)cc1 | inactive | inactive | inactive | inactive | inactive | inactive | inactive | inactive | inactive | inactive | inactive | inactive | inactive | inactive |  |  |  |  | 
2 | COS(=O)(=O)C(F)(F)F |  | inactive | inactive | inactive | inactive | inactive | inactive | inactive | inactive | inactive |  |  |  |  |  |  |  |  | 
3 | COc1ccc(S(=O)(=O)N2C(=O)[C@@](c3ccccc3OC)(N3C[C@H](O)C[C@H]3C(=O)N(C)C)c3cc(Cl)ccc32)c(OC)c1 |  | inactive | inactive | inactive | inactive | inactive | inactive |  |  | inactive |  | inactive |  |  | inactive |  |  |  | 
4 | c1ccc(-c2ccccn2)nc1 | inactive | inactive | inactive | inactive | inactive | inactive | inactive | inactive | inactive | inactive | inactive |  | inactive | inactive |  | inactive | inactive | inactive | 
5 | O=C(Nc1ccc(S(=O)(=O)N2CCOCC2)cc1)c1cc(Cl)ccc1NS(=O)(=O)c1ccc(Cl)s1 |  |  | inactive | inactive | inactive | inactive | inactive | inactive | inactive | inactive |  | inactive |  |  |  |  |  |  | 
6 | Cn1c(=O)cc(Oc2ccc(F)cc2F)c2cnc(NCC(C)(C)O)nc21 |  | inactive | inactive | inactive | inactive | inactive | inactive |  | inactive | inactive |  |  |  |  | inactive |  |  |  | 
7 | CC(COCCO)OCCO (centres undefined) | inactive | inactive | inactive | inactive | inactive | inactive | inactive |  | inactive | inactive | inactive | inactive |  |  |  |  |  |  | 
8 | CC(=O)[O][Al] | inactive | inactive | inactive | inactive | inactive | inactive | inactive |  | inactive |  |  | inactive |  |  | inactive |  |  |  | 
9 | O=C(NCCO[N+](=O)[O-])c1cccnc1 | inactive | inactive | inactive | inactive | inactive | inactive | inactive | inactive | inactive | inactive |  |  |  |  |  |  |  |  | 
10 | Cc1oc(-c2ccccc2)nc1CCOc1cccc2c1ccn2CCC(=O)O | inactive | inactive | inactive | inactive | inactive | inactive | inactive | 17.4 µM (active) |  | inactive | inactive | inactive |  |  |  |  |  |  | 
11 | CN(C)C(=O)NC1(c2ccccc2)CCN(CC[C@@]2(c3ccc(F)c(F)c3)CN(C(=O)c3ccccc3)CCO2)CC1 | inactive | inactive | inactive | inactive | inactive | inactive | inactive |  | 45.5 µM (active) | inactive |  |  |  |  | inactive |  |  |  | 
12 | C=CCOC(=O)CCC1CCCCC1 | inactive | inactive | inactive | inactive | inactive | inactive | inactive |  | inactive | inactive |  |  |  |  | inactive |  |  |  | 
13 | CC(C)Cc1ccc(C(C)C(=O)OCc2ccccn2)cc1 (centres undefined) | inactive | inactive | inactive | inactive | inactive | inactive | 0.239 µM (active) |  | inactive | inactive |  |  |  |  | inactive |  |  |  | 
14 | CN(C)CCN(Cc1ccccc1)c1ccccn1 | inactive | inactive | inactive | inactive | inactive | inactive | inactive | inactive | inactive | inactive |  |  |  |  |  |  |  |  | 
15 | C#Cc1cccc(Nc2ncnc3cc(OCCOC)c(OCCOC)cc23)c1 | inactive | inactive | inactive | inactive | inactive | inactive | inactive |  | inactive | inactive | inactive | inactive |  |  |  |  |  |  | 
16 | C[C@@H]1C[C@H]2O[C@@]3(O[C@@H]2C(C)(C)O)[C@H](O)[C@@]2(C)[C@@H]4CC[C@H]5C(C)(C)[C@@H](O[C@@H]6OC[C@@H](O)[C@H](O)[C@H]6O)CC[C@@]56C[C@@]46CC[C@]2(C)[C@@H]13 | inactive | inactive |  | inactive | inactive | inactive | inactive |  |  | inactive | inactive |  |  |  |  |  |  |  | inactive
17 | CCOc1ccc(N)c([N+](=O)[O-])c1 | inactive | inactive | inactive | inactive | inactive |  | inactive | inactive | inactive | inactive | inactive | inactive |  |  | inactive |  |  |  | inactive
18 | C=CC(=O)OCCOc1ccccc1 | inactive | inactive | inactive | inactive | inactive | inactive | inactive |  | inactive |  | 48.5 µM (active) | inactive |  |  |  |  |  |  | 
19 | Clc1ccc(Cn2c(CN3CCCC3)nc3ccccc32)cc1 | inactive |  | inactive | inactive | inactive | inactive | inactive |  | inactive | inactive |  | inactive | inactive |  |  |  |  |  | 
20 | CC[N+]1(CC)CCC(=C(c2ccccc2)c2ccccc2)C1C (centres undefined) |  |  | inactive | inactive | inactive | inactive |  | inactive | inactive | inactive |  |  |  |  | inactive |  |  |  | 
21 | COc1ccc(C(=O)c2ccc(OC)cc2O)c(O)c1 |  | inactive | inactive | inactive | inactive |  | inactive |  | inactive | inactive | inactive |  |  |  | inactive |  |  |  | inactive
